# Assay outcomes from PubChem.
# Hits are enriched below; roughly 7.6% of the tested compounds scored in any of these assays.
# p53 reactivator = qHTS assay for re-activators of p53 using a Luc reporter; H1299 p53-A138V BP100-luciferase reporter, luminescence, 24 h; Potency, µM (doses to about 92.2 µM), usual class: activators; actives 0.063% (n = 320,000); AID 504706, 2011; further: nearly all actives have a fitted effect of over 45% in size
#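 p53-null H1299 cells stably carrying temperature-sensitive p53-A138V and a BP100-luciferase reporter were pinned with compounds (4-point, 1:5 series) and held 24 hrs at 37 deg C. Luminescence was read 10 min after detection reagent.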
# Giardia killer = Small Molecules that selectively kill Giardia lamblia: qHTS; actives 0.15% (n = 340,000); Giardia lamblia trophozoite viability; AID 540267, 2011; activity change, % at 7.66 µM, hits read low; in the data active means activity change below about -80%; inconclusive means between about -30% and that limit;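 further: parasites exposed to compound for two days anaerobically before the ATP read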
#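 Luminescence from cellular ATP indicates surviving trophozoites (100 cells/well) following 48 hrs anaerobic compound treatment at 37 deg C; signal develops 15-30 min at room temperature.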
# RORg inh = qHTS for inhibitors of ROR gamma transcriptional activity; actives 5.4% (n = 310,000); AID 2551, 2010; Drosophila S2 Gal4-RORgamma UAS-luciferase reporter, 20 h; Potency, µM (series often up to 53.6 µM), usual class: inhibitors; further: nearly all actives have a fitted effect of over 60% in size
#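 Drosophila Schneider cells stably carrying a metallothionein-driven Gal4 DBD–ROR gamma fusion and a UAS-Photinus luciferase reporter were exposed to compound for 1 hr, then induced with copper sulfate (700 uM final) for 20 hr at ambient temperature before luminescence reading.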
# BRCA1 expr up = qHTS Assay to Identify Small Molecule Activators of BRCA1 Expression. actives 1.1% (n = 380,000). MCF7-BRCA1-FFLuc reporter, luminescence, 48 h; response scale: scaled: vehicle 0%, 10 µM genistein 100%. Potency, µM (highest dose often 46.1 µM), hits mostly activators. AID 624202, 2012; further: nearly all actives have a fitted effect of over 80% in size
#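 Cells: MCF7-BRCA1-FFLuc, 2000/well. Exposure: 48 h, 37 °C, 5% CO2. Read: luminescence, 15 min post-substrate. Controls: genistein 10 microM (maximal activation), DMSO (neutral).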
# Gal4-VP16 FLuc = VP16 counterscreen qHTS for inhibitors of ROR gamma transcriptional activity; actives 3.5% (n = 310,000); Potency, µM (highest dose often 53.6 µM), actives largely listed as inhibitors; Drosophila S2 Gal4-VP16 UAS-luciferase, luminescence, 20 h;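 further: Gal4-VP16 expression switched on by copper sulfate through the metallothionein promoter; nearly all actives have a fitted effect of over 50% in size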
# ELG1 DNA repair = qHTS screen for small molecules that inhibit ELG1-dependent DNA repair in human embryonic kidney (HEK293T) cells expressing luciferase-tagged ELG1 | HEK293T ELG1-luciferase reporter, luminescence, 16 h; DNA damage induced by 5-fluorouridine | Potency, µM (titrated, usually from 46.1 µM), usual class: inhibitors | actives 2.3% (n = 330,000) | AID 504467, 2011; further: nearly all actives have a fitted effect of over 55% in size
#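 Overnight (16 hr) co-exposure of 2,000 cells/well to 5-fluorouridine and compound at 37 °C preceded detection. Luciferase was quantified via ONE-Glo luminescence; loss of signal denotes inhibition.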
# ELG1 FLuc counter = qHTS screen for small molecules that inhibit ELG1-dependent DNA repair: Hit Confirmation in Cell-Based Luciferin Assay | shares compounds with ELG1 DNA repair | cell-free firefly luciferase luminescence counter-screen, ViewLux | actives 3% (n = 350) | AID 624247, 2012 | Potency, µM (top dose mostly 46.1 µM), actives largely listed as inhibitors
# ELG1-Luc inh = HTS assay for small molecules that inhibit ELG1-dependent DNA repair in human embryonic kidney (HEK293T) cells expressing luciferase-tagged ELG1: Hit Confirmation. actives 68% (n = 670). HEK293T ELG1-luciferase levels, luminescence; cells co-treated with 5-fluorouridine. AID 624248, 2012. Potency, µM (titrated, usually from 46.1 µM), most hits filed as inhibitors. shares compounds with ELG1 DNA repair; further: nearly all actives have a fitted effect of over 55% in size
# Target sequence (Q96QE3 whole entry, looked up): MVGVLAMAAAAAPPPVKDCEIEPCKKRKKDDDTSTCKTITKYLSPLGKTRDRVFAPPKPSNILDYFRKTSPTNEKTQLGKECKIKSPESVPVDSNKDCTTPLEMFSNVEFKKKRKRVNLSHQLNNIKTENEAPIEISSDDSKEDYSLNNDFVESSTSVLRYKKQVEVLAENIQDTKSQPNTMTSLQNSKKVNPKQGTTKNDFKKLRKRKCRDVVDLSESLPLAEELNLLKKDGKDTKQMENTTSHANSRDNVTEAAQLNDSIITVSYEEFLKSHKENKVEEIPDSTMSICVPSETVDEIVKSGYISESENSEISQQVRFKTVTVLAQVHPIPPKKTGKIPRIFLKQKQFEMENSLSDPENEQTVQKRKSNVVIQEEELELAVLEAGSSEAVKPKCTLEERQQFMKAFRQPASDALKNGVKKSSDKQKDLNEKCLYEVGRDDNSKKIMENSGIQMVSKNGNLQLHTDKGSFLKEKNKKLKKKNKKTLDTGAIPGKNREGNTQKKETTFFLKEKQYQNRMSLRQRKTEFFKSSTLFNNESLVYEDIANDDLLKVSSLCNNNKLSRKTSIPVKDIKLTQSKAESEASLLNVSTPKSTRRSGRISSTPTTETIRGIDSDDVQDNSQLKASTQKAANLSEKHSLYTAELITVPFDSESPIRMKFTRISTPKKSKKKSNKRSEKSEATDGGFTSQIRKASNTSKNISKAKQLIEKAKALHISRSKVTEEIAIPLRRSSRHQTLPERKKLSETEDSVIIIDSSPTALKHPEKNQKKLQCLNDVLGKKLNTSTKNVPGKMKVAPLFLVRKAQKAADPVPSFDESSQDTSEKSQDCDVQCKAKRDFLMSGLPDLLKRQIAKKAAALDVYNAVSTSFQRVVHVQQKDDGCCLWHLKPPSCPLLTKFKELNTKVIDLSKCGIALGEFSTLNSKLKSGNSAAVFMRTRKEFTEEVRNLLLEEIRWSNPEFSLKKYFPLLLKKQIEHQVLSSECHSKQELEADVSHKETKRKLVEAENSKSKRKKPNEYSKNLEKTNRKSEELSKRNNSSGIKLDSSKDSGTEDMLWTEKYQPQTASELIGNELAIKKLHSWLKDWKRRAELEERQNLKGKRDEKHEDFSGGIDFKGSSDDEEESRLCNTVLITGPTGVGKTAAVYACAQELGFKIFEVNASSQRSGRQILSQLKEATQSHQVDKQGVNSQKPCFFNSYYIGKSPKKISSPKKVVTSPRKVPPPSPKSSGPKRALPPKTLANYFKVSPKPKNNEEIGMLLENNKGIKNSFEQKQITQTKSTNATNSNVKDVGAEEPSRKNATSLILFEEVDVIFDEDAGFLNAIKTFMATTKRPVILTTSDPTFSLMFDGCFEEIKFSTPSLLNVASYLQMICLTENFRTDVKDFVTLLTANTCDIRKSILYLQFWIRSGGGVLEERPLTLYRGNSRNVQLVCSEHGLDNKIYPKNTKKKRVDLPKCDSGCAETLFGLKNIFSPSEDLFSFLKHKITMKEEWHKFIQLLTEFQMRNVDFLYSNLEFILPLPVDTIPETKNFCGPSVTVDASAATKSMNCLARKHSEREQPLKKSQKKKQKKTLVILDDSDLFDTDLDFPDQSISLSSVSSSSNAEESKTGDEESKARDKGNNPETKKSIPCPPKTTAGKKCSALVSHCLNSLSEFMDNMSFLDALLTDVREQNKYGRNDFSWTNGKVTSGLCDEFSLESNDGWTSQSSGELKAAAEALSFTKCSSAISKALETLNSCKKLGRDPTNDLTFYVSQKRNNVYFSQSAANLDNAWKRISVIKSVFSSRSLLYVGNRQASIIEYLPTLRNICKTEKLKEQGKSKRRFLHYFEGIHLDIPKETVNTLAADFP
# ELG1 MMS Luc = MMS-stimulated human ELG1 repair inhibition, confirmed. shares compounds with ELG1 DNA repair. Potency, µM (top dose mostly 46.1 µM), most hits filed as inhibitors. actives 53% (n = 670). AID 624249. HEK293T luciferase-tagged ELG1 level, MMS stimulated; further: nearly all actives have a fitted effect of over 60% in size
# ELG1 5FU viab = qHTS screen for small molecules that inhibit ELG1-dependent DNA repair: Hit Confirmation with 5FU Viability | shares compounds with ELG1 DNA repair | cell viability with 5-FU, ELG1-dependent repair | Potency, µM (series often up to 46.1 µM), most hits filed as cytotoxic | 670 tested, under 10 active | AID 624250, 2012;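 further: ELG1-luc HEK293T cells cotreated with 5-fluorouridine at 10 µM final; viability measured 16 h after compound addition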
# ELG1 MMS cell = qHTS screen for small molecules that inhibit ELG1-dependent DNA repair: Hit Confirmation with MMS Viability; shares compounds with ELG1 DNA repair; Cell viability with MMS, ELG1-dependent DNA repair; Potency, µM (highest dose often 46.1 µM), hits mostly cytotoxic; actives 33% (n = 670);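 further: ELG1-luc HEK293T cells co-treated with 10 µM MMS; viability read 16 h after compound addition; nearly all actives have a fitted effect of over 60% in size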
# ELG1 unstim viab = qHTS screen for small molecules that inhibit ELG1-dependent DNA repair: Hit Confirmation with Unstimulated Viability Assay | shares compounds with ELG1 DNA repair | cell viability counter-screen, unstimulated, luminescence | Potency, µM (highest dose often 45.9 µM), usual class: cytotoxic | actives 8% (n = 900) | AID 624252, 2012;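 further: compound exposure lasted 16 hours before reading; nearly all actives have a fitted effect of over 55% in size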
# FLuc biochem = qHTS screen for small molecules that inhibit ELG1-dependent DNA repair: Hit Confirmation in Biochemical Luciferin Assay; Potency, µM (titrated, usually from 57.5 µM), most hits filed as inhibitors; AID 624253, 2012; purified firefly luciferase, luminescence counter-screen; shares compounds with ELG1 DNA repair; actives 10% (n = 350)
# A number is an active result; n = inactive; u = inconclusive; x = no result shown; [ ] = remark or other dose. Unless noted, the call rests on the fitted dose curve; in most records, active means well fitted curve in the direction sought with a large enough effect; inconclusive means small, poorly fitted or top-dose-only effect, or another doubt; inactive means no such curve, though single readings can be large; an effect the other way counts as inactive or inconclusive.
SMILES,p53 reactivator,Giardia killer,RORg inh,BRCA1 expr up,Gal4-VP16 FLuc,ELG1 DNA repair,ELG1-Luc inh,ELG1 MMS Luc,ELG1 5FU viab,ELG1 MMS cell,ELG1 unstim viab,others
CN1CCN(c2ccc(NC(=O)c3cccc(S(=O)(=O)N4CCCC4)c3)cc2)CC1,u,n,x,n,x,u,x,x,x,x,x,
CN(C)S(=O)(=O)Oc1ccc(C(=O)Nc2ccc([N+](=O)[O-])cc2)cc1,n,n,n,n,n,2.91µM,0.705µM,3.15µM,u,u,n,
Cc1ccc2c(c1)nnn2C1CCN(S(=O)(=O)c2ccc(C(=O)NC3CCCC3)cc2)CC1,n,n,n,n,n,4.5µM,3.1µM,u,u,u,u,
Brc1ccc(-c2nnc(-c3cccc(Br)c3)o2)cc1,n,n,n,n,n,n,x,x,x,x,x,
CC(=O)N1c2ccc(S(=O)(=O)N3CCC(C(=O)N4CCN(c5cc(Cl)ccc5C)CC4)CC3)cc2CC1C (stereo not drawn),n,n,n,n,n,u,14µM,u,n,n,u,ELG1 FLuc counter=n;FLuc biochem=n
COc1ccc2ccccc2c1/C=N/NC(=S)Nc1cc(S(=O)(=O)N2CCOCC2)ccc1N1CCOCC1,n,n,2.8µM,n,10µM,1.6µM,u,n,u,u,n,
CC(=O)c1ccccc1NC(=O)COC(=O)C1=NN(c2ccccc2)C(=O)CC1,n,n,x,n,x,n,x,x,x,x,x,
COc1cccc(N2C(=O)C(c3ccccc3)=C(c3nc4ccccc4s3)C2NC(C)=O)c1 (stereo not drawn),n,n,n,n,n,2.3µM,3.2µM,n,u,n,n,ELG1 FLuc counter=n;FLuc biochem=n
CC(C)Nc1ncnc2ccc(Br)cc12,n,n,n,n,u,2.3µM,3.5µM,7.9µM,n,10µM,u,
COc1cc2[nH]c(=O)n(CCCCCC(=O)N3CCN(c4ccccc4)CC3)c(=O)c2cc1OC,n,n,n[0.365 µM],n,x,16µM,13µM,16µM,n,u,u,ELG1 FLuc counter=u;FLuc biochem=n
COc1ccc(S(=O)(=O)N2CCOCC2)cc1NC(=O)c1cccc2c(=O)c(C)c(-c3ccccc3)oc12,n,n,u,n,n,4.1µM,4.4µM,n,n,n,n,
CN(c1ccccc1)S(=O)(=O)c1ccc(Cl)c(C(=O)Nc2ccncc2)c1,n,n,x,n,x,u,x,x,x,x,x,
O=C(c1nc2nc(-c3ccccc3)cc(C(F)(F)F)n2n1)N1CCCCC1,n,n,n,n,n,3.3µM,n,n,n,n,n,
O=NN(CCc1ccncc1)c1ccc(OCc2ccccc2)cc1,u,n,7.1µM,n,6.3µM,0.82µM,u,2.8µM,n,3.5µM,n,ELG1 FLuc counter=n;FLuc biochem=n
O=C(N/N=C/c1ccc[nH]1)c1ccc2c(c1)OCO2,n,u,u,u,n,u,x,x,x,x,x,
Cc1ccc(C2CC(c3ccc(NS(C)(=O)=O)cc3)=NN2C(=O)c2ccco2)cc1 (stereo not drawn),n,n,n,n,n,u,x,x,x,x,x,
COc1ccc(C(=O)Nc2cccc3c2CCCC3)cc1,n,n,n,n,n,n,x,x,x,x,x,
N#Cc1c(-c2ccc(Br)cc2)cc(-c2cccnc2)nc1N,n,n,n,n,n,n,x,x,x,x,x,
Cn1c(=O)[nH]c(=O)c2c1nc(Br)n2C/C=N/NC(N)=S,n,x,u,x,n,n,x,x,x,x,x,
CC1(C)Cc2c(c(N3CCOCC3)nc3sc(C(=O)N4CCCCC4)c(N)c23)CO1,n,n,n,n,n,0.206µM,0.445µM,n,u,n,n,ELG1 FLuc counter=n;FLuc biochem=n
COc1ccc(OC)c(CN2CCN(C(=O)CCNC(=O)c3ccc(Br)cc3)CC2)c1,n,n,x,n,x,n,x,x,x,x,x,
COCCN(Cc1ccccc1)C(=O)Cc1ccc(OC)c(S(=O)(=O)N2CCOCC2)c1,n,n,x,n,x,u,x,x,x,x,x,
COc1ccc(N2C(=O)CC(Sc3nccc(C)n3)C2=O)cc1 (stereo not drawn),n,n,n,n,u,n,x,x,x,x,x,
CC12CN(C(=O)c3cccc([N+](=O)[O-])c3)C3(C#N)CC1CCC23C (stereo not drawn),u,n,n,n,n,n,x,x,x,x,x,
COc1cccc(CC(NC(C)=O)C(=O)NC2CCN(c3nc(C)cc(C)c3C#N)CC2)c1OC (stereo not drawn),n,n,n,n,n,2.8µM,7.9µM,n,u,n,n,
CCn1c(=O)n(CC)c2cc(S(=O)(=O)N3CCC(c4ccccc4)CC3)ccc21,n,n,n,n,n,u,x,x,x,x,u,ELG1 FLuc counter=n;FLuc biochem=n
COc1cc(-c2cc(C(=O)Nc3cc(S(=O)(=O)N4CCOCC4)ccc3C)c3ccccc3n2)cc(OC)c1OC,n,n,x,n,x,3.7µM,5µM,u,u,n,u,
CCN(CC)CCNc1nc(-c2ccc(OC)cc2)c(-c2ccc(OC)cc2)s1,n,n,u,n,n,n,x,x,x,x,x,
COC(=O)c1sc2ccccc2c1NC(=O)c1ccc(S(=O)(=O)N2CC(C)CC(C)C2)cc1 (stereo not drawn),n,n,n,n,n,n,x,x,x,x,x,
